# esBAF inh – Bmi1 luciferase reporter increase in mESCs, primary screen, esBAF inhibitor project, mouse ES cells, Bmi1 luciferase knock-in, single point; AID 602393, 2012; 24 h; 100% = twice the neutral-well signal; actives 2% (n = 350,000); reporter increase, % at 12.5 µM; in the data active means activation above about 40%; inconclusive means no clear call, values can overlap the other calls;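 further: 0% = median of the plate's neutral control wells and 100% = double that signal; a rise in the Bmi1 reporter signal indicates esBAF inhibition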
# EBV LMP1 NFkB – EBV LMP1-driven NF-kappaB luciferase reporter inhibitors, primary screen, cell-based, luminescence, single point; LMP1-induced NF-kappaB luciferase reporter cells; inhibition, % at 12.5 µM; actives 0.69% (n = 350,000); in the data active means inhibition above about 41%; inconclusive means no clear call, values can overlap the other calls;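 further: 0% = neutral control wells and 100% = reference inhibitor control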
# Wnt act – Wnt/beta-catenin pathway activators, primary screen, cell-based, plate reader, single point; Wnt/beta-catenin reporter cell assay, activator; activation, % at 9.35 µM; actives 1.2% (n = 300,000); in the data active means activation above about 30%, passing the limit was not always enough; inconclusive means no clear call, values can overlap the other calls;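 further: 0% = neutral control wells and 100% = positive control wells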
# Statin myotox sup – suppressors of statin myotoxicity in C2C12 myotubes, primary screen, cell-based, single point, plate reader. actives 0.78% (n = 330,000). C2C12 myotubes + simvastatin, ATP luminescence, 48 h; scaled: DMSO 0, geranylgeraniol control 100. rescue of ATP level, % at 7.49 µM. AID 602340, 2012;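 active means mean ATP rescue above about 67%, or every replicate alone reaching that limit, limit read from the data, passing the limit was not always enough; inconclusive means no clear call, values can overlap the other calls; inactive means mean under the limit and some replicate under it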;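 further: myotubes were challenged with 10 µM simvastatin during compound exposure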
# MITF TRPM1 HTS – activators of MITF-driven TRPM1 promoter reporter, primary screen, cell-based, SK-MEL-5, luciferase, single point | SK-MEL-5 TRPM1-promoter luciferase, 24 h; % of positive control, neutral wells = 0 | activation, % at 12.5 µM | actives 0.75% (n = 300,000);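 active means mean activation of at least 80% with every replicate also reaching 80%; inconclusive means mean reaches 80% but some replicate falls short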;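 further: 0% = neutral control wells and 100% = parthenolide positive control wells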
# MITF TRPM1 inh – inhibitors of MITF-dependent TRPM1 promoter reporter, primary screen, cell-based, SK-MEL-5, single point, luciferase. SK-MEL-5 TRPM1 promoter luciferase, 24 h. inhibition, % at 12.5 µM. actives 0.83% (n = 330,000);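 active means mean inhibition across replicates of 60% or more, whatever share of single replicates reaches that level; inconclusive means some that reach 60%, reason not given; inactive means mean inhibition across replicates below 60%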
# Active calls of the source: *; u = inconclusive; x = no result given. An excerpt weighted towards active compounds, which were near 4% of everything screened.
SMILES,esBAF inh,EBV LMP1 NFkB,Wnt act,Statin myotox sup,MITF TRPM1 HTS,MITF TRPM1 inh
COc1ccc(/C(N)=N/OC(=O)c2ccc(OC)c([N+](=O)[O-])c2)cc1OC,1.5,-22.8,-0.3,1.4,1.2,2.8
COc1ccc(/C=N/N=C/c2ccc(OC)c(O)c2)cc1O,-0.7,4.9,x,0.5,2.3,-3.9
COc1ccc(/C=C2\Sc3ccc(C(=O)NCCN4CCCCCC4)cc3N(C)C2=O)cc1,-21.3,-8.1,-2.3,17.5,-62.4,62.9*
CC(C)c1ccc(C2(C)NC(=O)N(CC(=O)NC3(C#N)CCCC3)C2=O)cc1 (stereo not given),2.7,-0.2,-3.3,2.3,-1.0,2.5
CCCCOC(=O)c1ccc(-c2ccc(/C=N/NC(=S)NCC)o2)cc1,46.1*,-14.4,1.8,-9.0,-3.9,6.0
CCC(=O)NC(c1ccc(OC)c(OC)c1)c1cc(Cl)c2cccnc2c1O (stereo not given),x,-7.5,-2.4,x,-40.7,39.6
Cc1ccc(NC(=O)c2ccc(Br)o2)cc1S(=O)(=O)N(C)C,55.4*,-18.9,23.4,-8.9,33.6,-27.8
Cc1ccc(CNC(=O)CSc2nccn(-c3ccc(C)c(F)c3)c2=O)cc1,1.4,-12.3,4.8,3.5,2.8,-6.2
O=C1CC(c2ccncc2)c2cc3c(cc2N1)OCCO3 (stereo not given),1.4,-10.7,2.6,125.7*,-20.3,18.2
COc1ccc2oc(=N)c(C(=O)Nc3ccc(C)cc3)cc2c1,43.0*,-28.8,12.7,-19.2,25.3,-27.4
C[C@H](CO)N1C[C@H](C)[C@H](CN(C)C(=O)Cc2ccccc2)OCCCC[C@H](C)Oc2ccc(NC(=O)Nc3ccc(C(F)(F)F)cc3)cc2C1=O,-2.6,x,x,97.1*,x,x
Cc1nnc(NC(=O)c2ccc(S(=O)(=O)N3CCCCC3)cc2)s1,3.5,-8.2,62.6*,-4.2,1.0,2.0
CC(=O)N1CC2(CC(c3ccccc3F)=NO2)CN1c1ccc(Cl)cc1 (stereo not given),55.5*,-10.6,-2.1,-4.0,x,x
COc1ccc(NC(=O)Cc2ccc(Cl)c(Cl)c2)cn1,x,-5.1,2.0,x,-3.0,5.1
CN(/N=C/c1ccc2c(c1)OCO2)c1ccccc1,50.6*,-37.5,x,5.0,118.4*,-122.6
O=C(NCc1ccco1)c1cccnc1-c1nc2ccccc2s1,-13.9,-6.7,2.0,-6.9,x,-2.2
CCOC(=O)c1nnn(-c2ccc([N+](=O)[O-])cc2[N+](=O)[O-])c1C,x,-34.7,4.5,x,-76.7,77.2*
Cc1cccc(NC(=O)Nc2ccc(S(=O)(=O)Nc3onc(C)c3C)cc2)c1,31.8,-4.6,22.6,0.3,62.2,-60.3
Cc1cc2nc[nH]c2cc1[N+](=O)[O-],-7.5,2.6,-3.6,-4.5,14.6,-13.9
CCN(C(=O)CSc1nc2cc(Cl)ccc2c(=O)n1Cc1ccco1)C1CCS(=O)(=O)C1 (stereo not given),x,5.4,-1.9,x,-3.5,6.1
Cc1ccccc1NC(=O)N1CCCC(c2nc(-c3ccc(C(C)C)cc3)no2)C1 (stereo not given),28.4,-16.0,-9.3,-20.5,-27.1,28.8
C(=N\Nc1nc2ccccc2[nH]1)/c1ccncc1,x,-25.0,6.2,x,14.2,-35.4
Cc1ccc(C(=O)c2ccccc2C(=O)OCC(=O)N2CCCC2)cc1,42.9*,-8.0,5.7,-2.3,7.2,-5.3
Cc1ccc(/C=C/c2nnc(-c3ccccc3)o2)cc1,6.6,0.3,x,2.1,56.6,-59.7
Cc1ccc(Cn2ccc(-c3cnc(-c4ccccc4)s3)n2)cc1,79.0*,-0.8,x,11.9,57.0,-56.7
SMILES,esBAF inh,EBV LMP1 NFkB,Wnt act,Statin myotox sup,MITF TRPM1 HTS,MITF TRPM1 inh
CCOC(=O)N1CCN(C(=O)CN(C2CCCCC2)S(=O)(=O)c2ccc(C)cc2)CC1,-7.2,2.0,-5.7,16.2,-3.2,1.7
Cc1cnc(NC(=O)c2sc(Nc3ccccc3)nc2N)o1,x,-25.6,38.2*,x,x,-59.7
CCCc1nnc(NC(=O)C(CC)OC(=O)c2cc(C)nc3ccccc23)s1 (stereo not given),-5.1,0.8,x,10.5,x,6.8
COC(=O)c1ccc(NC(=O)c2cccc(OC)c2)cc1,46.8*,-21.9,0.0,-23.3,60.0,-58.5
CSC1=NC2C(N1)N(C)C(=O)N2C (stereo not given),x,-3.0,x,x,15.4,-14.1
COc1ccc(Cl)cc1NC(=S)NC(=O)c1ccco1,12.5,5.3,2.0,-35.8,9.7,-8.6
Cc1cc(C)n2nc(SCc3nnc(SCc4ccccc4C)s3)nc2n1,82.9*,-0.2,-2.5,-57.1,8.2,-12.9
Oc1c(-c2cc(-c3ccco3)[nH]n2)ccc2ccccc12,64.9*,-78.2,x,-4.7,27.0,-22.6
Cc1occc1C(=O)NC1CCCN(Cc2ccc(Cl)cc2)C1 (stereo not given),-4.5,4.8,2.4,31.9,-5.1,4.7
C[C@H]1CN([C@@H](C)CO)C(=O)c2cc(NC(=O)CCCCCC(=O)Nc3ccccc3N)ccc2O[C@H]1CN(C)C(=O)Nc1ccc(C(F)(F)F)cc1,1.6,x,x,41.3,x,x
S=C(NN=C1C2CC3CC(C2)CC1C3)Nc1ccccc1,x,64.6*,x,x,15.4,-15.5
O=C(NNC(=S)NC1CCCCC1)c1sc2ccccc2c1Cl,x,6.3,x,x,1.8,2.5
O=C(N/N=C/c1cc(Cl)ccc1O)C(=O)Nc1ccccc1OC(F)(F)C(F)F,x,16.8,x,x,-66.2,65.5*
O=C1C[C@@H]2c3c(cccc3CN1Cc1ccc(Br)cc1)C[C@@H](O)[C@H]2O,10.6,3.1,1.7,100.4*,-5.7,6.0
CCCCCOc1ccc(CSc2ncn[nH]2)cc1,46.6*,-21.4,x,-13.1,u,-85.1
N/C(=N\OC(=O)CCC1CCCC1)c1ccccn1,x,-20.6,52.1*,x,32.6,-31.6
C=CCNC(=O)c1cccn1-c1ccsc1C(=O)OC,1.9,-1.7,-1.6,90.6*,x,-9.9
Cc1cc(Nc2ccccc2)nn1C(=O)c1ccccc1,-6.6,5.6,1.1,11.0,-0.9,4.7
O=C(NNC(=O)C12CC3CC(CC(C3)C1)C2)c1ccccn1,x,34.4,6.1,x,x,49.0
O=C(N/N=C/c1ccc([N+](=O)[O-])o1)c1ccccc1-n1cccc1,-9.2,-13.8,9.8,4.1,-77.2,77.7*
Cc1cc(OCC(F)(F)C(F)(F)C(F)(F)C(F)(F)C(F)(F)C(F)F)nc(N)n1,-4.7,-11.1,-2.5,-16.4,x,12.0
O=C(c1ccc(N2CCN(C(=O)c3ccccc3Br)CC2)cc1)c1cccc(F)c1,7.7,-4.4,-4.0,-10.3,-6.9,7.3
Clc1ccccc1-c1cc2nc(NCc3ccco3)ccn2n1,71.8*,x,3.3,3.8,x,x
CN(c1ccccc1)S(=O)(=O)c1ccc(NC(=O)c2ccc(-c3ccccc3)cc2)cc1,2.4,24.3,-1.1,-11.0,-10.6,12.7
